Results taken from the supplement of paper PMC3334620.
Whole data set: some 33,000 sequences, median “E-score (-0.5 to 0.5)” near -0.054, cut for the highest 2% near 0.39. What follows is part of a selection rich in the highest values, with near analogues and random picks from the rest.

target: Ylr278c (UniProt Q05854); test: PBM E-score (8-mer binding enrichment) (E-score (-0.5 to 0.5)); higher = stronger / more preferred TF binding; conditions: protein concentration: 200 nM; construct: GST-DNA-binding domain
UniProt Q05854, sequence (Q05854 whole entry, the tested form may be a part): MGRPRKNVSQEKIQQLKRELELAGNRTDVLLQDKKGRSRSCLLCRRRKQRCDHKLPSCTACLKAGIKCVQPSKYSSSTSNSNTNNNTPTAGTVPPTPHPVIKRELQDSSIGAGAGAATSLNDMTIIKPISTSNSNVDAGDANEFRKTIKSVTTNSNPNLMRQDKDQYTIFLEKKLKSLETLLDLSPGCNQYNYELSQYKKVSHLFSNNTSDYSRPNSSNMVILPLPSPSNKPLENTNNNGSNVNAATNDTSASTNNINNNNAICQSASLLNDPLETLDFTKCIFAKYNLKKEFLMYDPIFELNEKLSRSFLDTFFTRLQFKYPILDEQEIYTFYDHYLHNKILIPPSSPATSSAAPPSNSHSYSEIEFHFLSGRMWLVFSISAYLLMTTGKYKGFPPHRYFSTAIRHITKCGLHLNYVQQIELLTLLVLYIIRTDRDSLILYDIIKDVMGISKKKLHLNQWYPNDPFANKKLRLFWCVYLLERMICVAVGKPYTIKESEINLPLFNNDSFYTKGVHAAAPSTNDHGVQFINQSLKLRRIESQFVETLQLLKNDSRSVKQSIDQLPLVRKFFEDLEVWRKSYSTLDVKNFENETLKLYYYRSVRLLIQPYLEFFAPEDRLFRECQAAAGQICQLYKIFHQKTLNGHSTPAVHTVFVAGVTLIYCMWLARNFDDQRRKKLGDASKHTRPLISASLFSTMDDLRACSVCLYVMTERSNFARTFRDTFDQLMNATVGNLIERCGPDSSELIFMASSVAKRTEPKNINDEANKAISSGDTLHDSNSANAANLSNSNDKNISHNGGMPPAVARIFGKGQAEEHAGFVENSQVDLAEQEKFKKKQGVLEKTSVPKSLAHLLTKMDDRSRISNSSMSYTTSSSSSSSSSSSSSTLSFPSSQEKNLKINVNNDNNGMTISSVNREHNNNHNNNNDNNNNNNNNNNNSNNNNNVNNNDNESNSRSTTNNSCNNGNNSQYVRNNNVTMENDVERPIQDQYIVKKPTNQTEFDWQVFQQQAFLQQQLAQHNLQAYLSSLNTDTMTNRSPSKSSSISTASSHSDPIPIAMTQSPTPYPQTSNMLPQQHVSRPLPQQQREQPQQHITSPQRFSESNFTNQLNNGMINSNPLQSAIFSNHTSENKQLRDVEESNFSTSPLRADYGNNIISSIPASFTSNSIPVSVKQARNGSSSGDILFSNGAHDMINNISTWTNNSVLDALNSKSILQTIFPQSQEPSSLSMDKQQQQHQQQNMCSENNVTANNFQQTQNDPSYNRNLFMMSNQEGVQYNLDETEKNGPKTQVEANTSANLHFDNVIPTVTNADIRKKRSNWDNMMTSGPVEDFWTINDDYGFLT
Method: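 Universal 'all 10-mer' protein binding microarrays (Agilent AMADID 015681) probed with GST-tagged S. cerevisiae TFs (full-length or DBD) made by in vitro transcription/translation (PURExpress), about 100-200 nM. Bound TF was detected with fluorescent anti-GST. Each ungapped 8-mer (which stands for itself and its reverse complement) is scored by the PBM enrichment score (E-score), a modified Wilcoxon-Mann-Whitney statistic from -0.5 to +0.5, computed with the Universal PBM Analysis Suite. Scale: above 0.35 generally sequence-specific binding.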

Sequence | PBM E-score
AAATCCGG | 0.474
CTCTCTTA | -0.169
AGTCGGCG | 0.215
GTCACCCA | -0.109
AACTCCAT | 0.214
AGGAGCTC | -0.122
CCGCTCCG | 0.444
ACTCGGCG | 0.256
CTGAGTTC | 0.0225
AATTTGAG | -0.15
ACGGACAT | 0.392
CTCAGAAA | -0.257
ATACAGCA | -0.0117
TGGAGACA | -0.227
ATTATAGC | -0.086
CCTCGGAG | 0.456
GCACTAGA | -0.16
GGGAGCGA | -0.116
TCACCGGA | 0.394
GTATCGCA | -0.0427
AGCCGGGC | 0.167
GAATCGGC | 0.33
GCATGGCA | 0.0442

Sequence | PBM E-score
TTCCGAAA | 0.43
TATCCGAA | 0.371
TCCGACAA | 0.39
CCCGGAGA | 0.476
ACTCCCGG | 0.396
CGGAGATA | 0.483
CTCTCGGA | 0.405
TACTCCTA | -0.187
CGTCGGTC | 0.215
ACTACTAG | -0.0129
CACCCCGA | 0.29
ACTTTGCC | 0.0108
AGGGAGCG | -0.14
CGAGTTAC | -0.00574
CTCGGTGC | 0.0178
TGGACGAA | -0.116
ACTGTTTC | -0.0349
ACTTCACT | -0.0406
GGTAGAAA | -0.0702
AAGCAATT | -0.0901
CTAAACAC | -0.033
CTCCGAGA | 0.452
AGTCCGAC | 0.431

Sequence | PBM E-score
GTACCGGA | 0.415
ATAGAGAG | -0.283
ATGGAGTG | -0.0888
CTCCCAGC | -0.0468
GCTCCAGA | -0.103
CCACTGAA | 0.0461
CACGTCAA | -0.202
GGCCGGCA | 0.394
TACTCATA | -0.285
TAATTCCA | -0.0294
TACGCATA | -0.0249
GCTCGGGA | 0.174
ACCCCGGA | 0.445
AGCAGGAT | -0.079
CCTCCGCA | 0.359
AACTATCC | 0.0243
ATGTCCCC | 0.042
CGGCTGGA | 0.0769
CCAGCCTC | -0.302
GGCCGCAC | 0.23
ACCAGGAT | -0.0342
TAAAGACA | -0.186
GCGACGGA | 0.313

Sequence | PBM E-score
GCGTCGGA | 0.438
CGTCCACC | -0.00012
CGGCATTA | 0.405
CGGACTTA | 0.452
ACACCAAC | -0.126
CGAACGCA | 0.106
CGATCGTA | 0.00037
AGCTCCAA | -0.207
GTTCCGAA | 0.373
CAGTCGGA | 0.357
AAAGCGAT | 0.0361
AATGTCCG | 0.458
TCCAAACA | -0.094
AGGATTCC | -0.00339
AGGCGTAT | -0.308
GGACTTAC | 0.305
GGACTGAC | -0.0427
CGGAGTGA | 0.459
ATTCTCCC | 0.0768
ACCCGGAT | 0.238
CGGACCAC | 0.293
AGGAATAG | 0.102
GCCTCCAA | -0.134

Sequence | PBM E-score
ATAATGCA | -0.276
ATCAAAAA | 0.0906
ATTTCGGA | 0.45
ATCCGATG | 0.323
AATAAGAC | -0.228
ACACCGCT | 0.00228
GCCTCCGC | 0.361
ACGAACCA | -0.125
GTCCGGGA | 0.38
CAGTCTCA | -0.126
AGGAGCGC | -0.0703
CATTCCGA | 0.391
CCCCCCGA | 0.083
AATCCCGG | 0.439
AATCCGTA | 0.195
CGCCGGGA | 0.412
AACCTTCA | -0.245
GAGCGCGC | 0.182
GAAGCGGC | 0.125
CACTAAAG | -0.169
ATCCGCCA | 0.196
